# Reference: the supplement of paper PMC4022240
# ± gives the standard deviation.
# T1: HaloTag-ATRX ADD domain (163-292)
# T1 chain: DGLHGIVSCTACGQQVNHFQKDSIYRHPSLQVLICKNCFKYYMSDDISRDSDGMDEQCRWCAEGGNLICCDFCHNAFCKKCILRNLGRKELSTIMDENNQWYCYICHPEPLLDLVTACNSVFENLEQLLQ
# B1: H3 112-124 I H A Kac R V T I M P Kme3 D I (peptide)
# chain: IHAKRVTIMPKDI
# B2: H3 112-124 I H A Kme Rme V T I M P K D I (peptide)
# chain: IHAKRVTIMPKDI
# B3: H3 112-124 I H A K R V T I M P K D I (peptide)
# chain: IHAKRVTIMPKDI
# B4: H3 112-124 I H A Kac R V T I M P Kme2 D I (peptide)
# chain: IHAKRVTIMPKDI
# B5: H3 112-124 I H A Kac Rme2a V T I M P K D I (peptide)
# chain: IHAKRVTIMPKDI
# Legend:
# Assay in all cases: peptide microarray binding signal (635 nm), min-max normalized on array (fraction of array maximum); higher = stronger binding
# Details in all cases: peptide region: H3 112-124
# [1] = biological target: T1, HaloTag-ATRX ADD domain (163-292)
# Method in brief: (§1)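 An Axon GenePix 4000B scanned the arrays at 635 nm for signal and at 532 nm to catch misprints. Those arrays held histone 13-mer peptide–cellulose conjugates printed in triplicate on nitrocellulose with a Cy3 tracer, blocked overnight at 4°C and probed for 1 h at 4°C with biotin-labelled HaloTag reader fusions (10 nM to 1 μM) plus streptavidin-Alexa Fluor 647 or with rabbit histone antibodies (1:10,000 to 1:2,000) plus anti-rabbit Alexa 647. Each binding signal is a triplicate-spot mean intensity, scaled min-max within its library.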
# [2] = biological target: HaloTag-ING2 PHD (mouse Ing2 200-280)
# Method in brief: as §1
# [3] = biological target: anti-H3K4me3 antibody ab8580
# Method in brief: as §1
# [4] = biological target: anti-H3K9me3 antibody ab8898
# Method in brief: as §1
# [5] = peptide modifications: H3K115ac H3K122me3, binder concentration: 1:2,000 dilution
# [6] = peptide modifications: H3K115ac H3K122me3, binder concentration: 1:10,000 dilution
# [7] = peptide modifications: H3K115me1 H3R116me1, binder concentration: 1:2,000 dilution
# [8] = peptide modifications: H3K115me1 H3R116me1, binder concentration: 1:10,000 dilution
# [9] = binder concentration: 1:2,000 dilution
# [10] = binder concentration: 1:10,000 dilution
# [11] = peptide modifications: H3K115ac H3K122me2, binder concentration: 1:2,000 dilution
# [12] = peptide modifications: H3K115ac H3K122me2, binder concentration: 1:10,000 dilution
# [13] = peptide modifications: H3K115ac H3R116me2a, binder concentration: 1:2,000 dilution
# [14] = peptide modifications: H3K115ac H3R116me2a, binder concentration: 1:10,000 dilution
binder,measurement,setting,value
B1,peptide microarray binding signal,"[1]; peptide modifications: H3K115ac H3K122me3, binder concentration: 50 nM",0.0118 ± 0.00049
same,peptide microarray binding signal,"[1]; peptide modifications: H3K115ac H3K122me3, binder concentration: 500 nM",0.027 ± 0.0019
same,peptide microarray binding signal,"[2]; peptide modifications: H3K115ac H3K122me3, binder concentration: 10 nM",0.04 ± 0.0046
same,peptide microarray binding signal,"[2]; peptide modifications: H3K115ac H3K122me3, binder concentration: 100 nM",0.0592 ± 0.018
same,peptide microarray binding signal,[3]; [5],0.00634 ± 0.00027
same,peptide microarray binding signal,[3]; [6],0.00679 ± 0.00065
same,peptide microarray binding signal,[4]; [5],0.0228 ± 0.0018
same,peptide microarray binding signal,[4]; [6],0.0104 ± 0.00089
B2,peptide microarray binding signal,"[1]; peptide modifications: H3K115me1 H3R116me1, binder concentration: 50 nM",0.0108 ± 0.00023
same,peptide microarray binding signal,"[1]; peptide modifications: H3K115me1 H3R116me1, binder concentration: 500 nM",0.0356 ± 0.0019
same,peptide microarray binding signal,"[2]; peptide modifications: H3K115me1 H3R116me1, binder concentration: 10 nM",0.0466 ± 0.0022
same,peptide microarray binding signal,"[2]; peptide modifications: H3K115me1 H3R116me1, binder concentration: 100 nM",0.0304 ± 0.0046
same,peptide microarray binding signal,[3]; [7],0.00891 ± 0.0021
same,peptide microarray binding signal,[3]; [8],0.00593 ± 0.0011
same,peptide microarray binding signal,[4]; [7],0.00746 ± 0.0012
same,peptide microarray binding signal,[4]; [8],0.00646 ± 0.00037
B3,peptide microarray binding signal,[1]; binder concentration: 50 nM,0.00972 ± 0.00063
same,peptide microarray binding signal,[1]; binder concentration: 500 nM,0.0345 ± 0.00086
same,peptide microarray binding signal,[2]; binder concentration: 10 nM,0.0135 ± 0.0014
same,peptide microarray binding signal,[2]; binder concentration: 100 nM,0.0205 ± 0.0093
same,peptide microarray binding signal,[3]; [9],0.00261 ± 0.00029
same,peptide microarray binding signal,[3]; [10],0.001883 ± 1.8e-05
same,peptide microarray binding signal,[4]; [9],0.00415 ± 0.00045
same,peptide microarray binding signal,[4]; [10],0.00167 ± 2.8e-05
B4,peptide microarray binding signal,"[1]; peptide modifications: H3K115ac H3K122me2, binder concentration: 50 nM",0.00668 ± 0.00012
same,peptide microarray binding signal,"[1]; peptide modifications: H3K115ac H3K122me2, binder concentration: 500 nM",0.0132 ± 0.00064
same,peptide microarray binding signal,"[2]; peptide modifications: H3K115ac H3K122me2, binder concentration: 10 nM",0.0198 ± 0.004
same,peptide microarray binding signal,"[2]; peptide modifications: H3K115ac H3K122me2, binder concentration: 100 nM",0.0271 ± 0.0018
same,peptide microarray binding signal,[3]; [11],0.00159 ± 0.00013
same,peptide microarray binding signal,[3]; [12],0.00211 ± 5.8e-05
same,peptide microarray binding signal,[4]; [11],0.00169 ± 0.00021
same,peptide microarray binding signal,[4]; [12],0.00133 ± 4e-05
B5,peptide microarray binding signal,"[1]; peptide modifications: H3K115ac H3R116me2a, binder concentration: 50 nM",0.00787 ± 0.00018
same,peptide microarray binding signal,"[1]; peptide modifications: H3K115ac H3R116me2a, binder concentration: 500 nM",0.0159 ± 0.00051
same,peptide microarray binding signal,"[2]; peptide modifications: H3K115ac H3R116me2a, binder concentration: 10 nM",0.0239 ± 0.00027
same,peptide microarray binding signal,"[2]; peptide modifications: H3K115ac H3R116me2a, binder concentration: 100 nM",0.0365 ± 0.0046
same,peptide microarray binding signal,[3]; [13],0.00423 ± 0.00017
same,peptide microarray binding signal,[3]; [14],0.00394 ± 0.00014
same,peptide microarray binding signal,[4]; [13],0.00278 ± 0.00019
same,peptide microarray binding signal,[4]; [14],0.00306 ± 0.0002
